Results: PubChem BioAssay (NCATS)
“And” between values parts separate entries of the source, which are not always exact repeats. Equal entries are not always repeated. Inconclusive results are not listed. A structure can be active in one record and inactive in another. The source made the active and inactive calls. Calls follow the shape of the dose curve; as a rule, active = well fitted activation curve with a large enough effect in the signal ratio; inconclusive = small, poorly fitted or top-dose-only effect, or effect the other way, or a change in a side signal; inactive = flat fitted curve, though single readings scatter; the % refers to the signal ratio.
Potency is read from the fitted curve at half-maximal effect.

Test: qHTS assay for small molecule agonists of the antioxidant response element (ARE) signaling pathway (AID 651741); as to activation: % of control where 0% means no effect
Conditions: HepG2 ARE-bla reporter, beta-lactamase FRET ratio, 16 h; series mostly up to 96 µM; activation: at the top concentration
Source text: National Center for Advancing Translational Sciences [NCATS]
NIH Chemical Genomics Center [NCGC]
U.S. Environmental Protection Agency [EPA]
National Institutes of Environmental Health Sciences [NIEHS]
National Toxicology Program [NTP]
Oxidative stress has been implicated in the pathogenesis of a variety of diseases ranging from cancer to neurodegeneration. The antioxidant response element (ARE) signaling pathway plays an important role in the amelioration of oxidative stress. The CellSensor ARE-bla HepG2 cell line (Invitrogen) can be used for analyzing the Nrf2/antioxidant response signaling pathway. Nrf2 (NF-E2-related factor 2) and Nrf1 are transcription factors that bind to AREs and activate these genes. The CellSensor ARE-bla Hep G2 cell line contains a beta-lactamase reporter gene under control of the Antioxidant Response Element (ARE) stably integrated into HepG2 cells. The activation of the report gene under culture conditions can be detected by fluorescence intensity. This cell line can be used to screen chemicals in a 1536-well plate format and to identify agonists that induce oxidative stress.
The ARE-bla cells were dispensed at 2,000 cells/5 ul/well in 1536-well black wall/clear bottom plates using a Multidrop dispenser. After the assay plates were incubated at a 37 C/5% CO2 incubator for 5 hours, 23 nL of compounds dissolved in DMSO, positive controls or DMSO only was transferred to the assay plate by a pin tool. The plates were incubated at 37 C for 16 hours. After 1 uL of LiveBLAzer B/G FRET substrate was added using a Flying Reagent Dispenser, the plates were incubated at room temperature for 2 hours, and fluorescence intensity was measured by an Envision plate reader.
In the case of Nc1nc(N)c2nc(CNc3ccc(C(=O)NC(CCC(=O)O)C(=O)O)cc3)cnc2n1 (centres undefined), the Potency was 0.077 µM (active). For Oc1c(Cl)c(Cl)c(Cl)c(Cl)c1Cl, the Potency was 26.6 µM (active) and 24.3 µM (active). In the case of C[C@H](CCC(=O)O)[C@H]1CC[C@H]2[C@@H]3CC[C@@H]4C[C@H](O)CC[C@]4(C)[C@H]3CC[C@]12C, the Potency was 26.6 µM (active) and 19.3 µM (active). In the case of CCOP(=S)(OCC)SCSCC, the “activation” value was 7.16% (inactive). With c1ccc2c(c1)-c1cccc3cccc-2c13 the Potency was “inactive and 30.6 µM (active)”. In the case of CCCCOP(=O)(O)OCCCC, the “activation” value was -0.168% (inactive). For CC(=O)[C@H]1CC[C@H]2[C@@H]3CCC4=CC(=O)CC[C@]4(C)[C@H]3CC[C@]12C, the Potency was 37.6 µM (active). For Oc1ccccc1Cl, the “activation” value was -0.234% (inactive). With Cc1cc(O)c2c(c1)C(=O)c1cc(O)cc(O)c1C2=O the Potency was 9.69 µM (active) and 18.8 µM (active). For C=CCOC(=O)c1ccccc1C(=O)OCC=C, the “activation” value was 9.66% (inactive). In the case of c1ccc(Nc2cccc3ccccc23)cc1, the Potency was 42.2 µM (active) and 24.3 µM (active). For CCOc1cc(C=O)ccc1O, the “activation” value was 8.51% (inactive). With COC(=O)c1ccccc1C(=O)OC the Potency was “inactive”. In the case of C[C@H]1O[C@H](OC2[C@@H](O)[C@@H](O)C(O)[C@H](O)[C@H]2O)[C@@H](N)C[C@@H]1N=C(N)C(=O)O (some centres undefined), the “activation” value was 4.16% (inactive). With CC(C)OC(=O)Nc1ccccc1 the “activation” value was -6.13% (inactive). In the case of CCOC(=O)c1ccccc1N, the “activation” value was 7.7% (inactive). For O=Cc1ccccc1, the “activation” value was 3.58% (inactive). For CC(=O)/C=C/c1ccccc1, the “activation” value was -1.46% (inactive). With Oc1ccccc1O the Potency was 29.8 µM (active). In the case of Cc1ccc(C)c2ccccc12, the “activation” value was 9.57% (inactive). In the case of c1ccc(Nc2ccc3ccccc3c2)cc1, the Potency was 42.2 µM (active) and 54.5 µM (active). With Cc1ccc2cc3c(ccc4ccccc43)c3c2c1CC3 the Potency was 2.17 µM (active). With COC1=CC(=O)OC(CCc2ccc3c(c2)OCO3)C1 (centres undefined) the “activation” value was 7.54% (inactive). With O=C1c2cccc(O)c2C(=O)c2c(O)cc(CO)cc21 the Potency was 12.2 µM (active).
